Laboratory results published in PubChem BioAssay AID504843 (Broad Institute, 2011).
About 360 (30%) of roughly 1,200 compounds were called active. These entries were drawn from the full list. Potency and affinity values are given separately. Unmarked numbers belong to inactive results. The rule behind the calls is not given here.

Experiment: bacterial growth inhibition, dose response, counter-screen, BacTiter-Glo luminescence, cherry-picked samples (AID 504843);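 note: growth measured after 8 h incubation at 30 °C; 0% = median of sample compound wells and -100% = antibiotic control wells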
Conditions: BacTiter-Glo ATP luminescence; series mostly up to 15 µM; activity change, negative = inhibition: at the top concentration

Point of comparison: `CSc1ncccc1C(=O)OCC(=O)N(C)c1c(N)n(Cc2ccccc2)c(=O)[nH]c1=O`, “activity change, negative = inhibition” value -15.7%. Against it:
- CC(C)(C)CC(=O)Nc1cccc(-c2cn3cccnc3n2)c1 — higher, -11.7%
- Cc1ccc(OCCNS(=O)(=O)c2ccc(N3CCCC3=O)cc2)cc1C — higher, -1.98%
- CCCCOc1ccc(NC(=O)c2cc(F)c(F)cc2Cl)cc1 — higher, -13.8%
- CCc1ccc(NC(=O)Nc2cc(C(=O)NCC3CCCO3)ccc2N2CC3CC(C2)c2cccc(=O)n2C3)cc1 (centres undefined) — higher, -0.12%
- COc1ccccc1OCCNC(=O)C1CCN(C(C)=O)CC1 — higher, 8.06%
- CC(C)(C)OC(=O)NCCCCCNC(=O)c1[nH]cnc1C(=O)NC1CCN(C(=O)OC(C)(C)C)CC1 — higher, -4.62%
- Cc1cc(C)cc(-n2c(C)cc(/C=C3\C(=N)N4N=C(CC(C)C)SC4=NC3=O)c2C)c1 — higher, 0.158%
- COc1ccc(CCNC(=O)/C=C/c2ccco2)cc1OC — higher, 0.154%
- O=C(NNc1ccnc2cc(Cl)ccc12)C1CCCCC1 — higher, -7.77%
- Cc1ccc(CN(C(=O)c2sc3ccccc3c2Cl)C2CCS(=O)(=O)C2)cc1 (centres undefined) — higher, 9.82%
- O=C(O)[C@H](CO)Nc1ncnc2sc3c(c12)CCC3 — higher, 11.8%
- O=C(CCNS(=O)(=O)c1ccccc1C(F)(F)F)N1CCN(c2ccccc2O)CC1 — higher, 9.42%
- CCN(CC)C(=O)CSc1nc2ccccc2o1 — higher, 16.9%
- CCCCN(CC)CCNC(=S)Nc1ccc2nc(N3CCN(C)CC3)cc(C)c2c1 — higher, 1.76%
- O=C(Nc1ccc(C2=NCCN2)cc1)c1ccc(C(=O)Nc2ccc(C3=NCCN3)cc2)c([N+](=O)[O-])c1 — higher, 6.04%
- CC(=O)Nc1ccc(Nc2nc(C)c([N+](=O)[O-])c(N(C)c3ccccc3)n2)cc1 — higher, 15.8%
- CC1CN(C(=O)c2cc3cc([N+](=O)[O-])ccc3oc2=O)CC(C)O1 (centres undefined) — higher, 3.61%
- O=C(CSC1=NCCS1)c1ccc(Cl)cc1 — higher, 9.01%
- Cc1[nH]c2ccccc2c1Cc1nnc(SCC(N)=O)o1 — higher, 1.89%
- COc1ccc(-c2cc(C)no2)cc1S(=O)(=O)NCCCN1CCCCCC1 — higher, -7.18%
- CCNc1c(NS(=O)(=O)c2ccc(OC)cc2)c(=O)oc2ccccc12 — lower, -17.3%
- COc1ccccc1N1CCN(c2nc(-c3ccccc3)cc(C(F)(F)F)n2)CC1 — higher, -0.607%
- CCNc1nc(NCC)nc(OCCOC(C)=O)n1 — higher, -9.52%
- Nc1cc(N)nc(SCc2ccc(Cl)cc2)n1 — higher, 4.2%
- Cc1cccc(NC(=O)c2cc(S(=O)(=O)N3CCC4(CC3)OCCO4)ccc2F)c1 — higher, -2.34%
- O=C(Nc1ccccc1F)c1ccc([N+](=O)[O-])s1 — higher, 17.9%
- c1ccc2c(N3CCOCC3)nc(-c3ccncc3)nc2c1 — higher, -1.69%
- CCNC(=O)NC(=O)C(C)OC(=O)C1CCN(S(=O)(=O)c2ccccc2F)CC1 (centres undefined) — higher, 18.5%
- Cc1cc(C)c(S(=O)(=O)N2CCN(C(=O)CN3C(=O)NC4(CCCC4)C3=O)CC2)c(C)c1 — higher, 6.89%
- Cc1ccc(C)c(SCC(=O)Nc2cccc(S(=O)(=O)NC3=NCCCCC3)c2)c1 — higher, 8.62%
- Cc1ccc(CCNC(=O)CCS(=O)(=O)c2cc3c(cc2C)NC(=O)CO3)cc1 — higher, 7.13%
- CN(Cc1ccccc1)c1ncnc2sccc12 — higher, 5.73%
- Cc1cccc(NC(=O)[C@H](Cc2ccccc2)NC(=O)OCc2ccccc2)c1 — higher, -12.2%
- CC(C)(C)CC(=O)Nc1ccc(Nc2ccccc2)cc1 — higher, -10.5%
- CC(C)CN(C(=O)COC(=O)c1ccccc1NCc1ccco1)c1c(N)n(Cc2ccccc2)c(=O)[nH]c1=O — higher, 14.3%
- COC(=O)C[C@H]1c2cc(F)cc(F)c2S(=O)(=O)N1C1CCN(Cc2ccccc2)CC1 — higher, 8.72%
- O=C(Cn1c(=O)oc2cc(S(=O)(=O)N3CCc4ccccc43)ccc21)N1CCCCC1 — higher, -6.67%
- CCCCN(CC)CCNS(=O)(=O)c1ccc2c(c1)oc(=O)n2C — higher, 2.71%
- CCOc1cc(/C=N/NC(=O)C(=O)NCc2cccnc2)ccc1O — higher, -2.33%
- COc1ccccc1C(=O)Nc1ccc2c(c1)CN(Cc1cnc(C)s1)CC2 — higher, 11%
- Cc1cccc(NC(=O)CNC(=O)CN2C(=O)NC3(CCc4ccccc43)C2=O)c1C (centres undefined) — higher, -4.94%
- Cc1ccc(C)c(NC(=O)CN(C)C(=O)c2cccc(S(=O)(=O)N(C)C)c2)c1 — higher, -5.14%
- Cc1ccccc1NC(=S)N1CCN(Cc2ccc3c(c2)OCO3)CC1 — higher, 0.01%
- CCN(CC)S(=O)(=O)c1cc(NC(=O)c2ccc(-n3cncn3)c([N+](=O)[O-])c2)ccc1C — higher, 6.68%
- CC1CCN(c2ccc(C(=O)NCc3ccco3)cc2[N+](=O)[O-])CC1 — higher, -10.9%
- CC1(C)C2CCC1(C)C(NC(=O)/C=C/c1ccccc1)C2 (centres undefined) — lower, -17.4%
- O=c1oc2ccccc2c(N2CCC(c3ccccc3)CC2)c1[N+](=O)[O-] — higher, -11.2%
- Cc1ccccc1N/N=C/c1ccc(C#N)cc1 — higher, 13.8%
- Cc1ccc(-c2nn(-c3ccccc3)cc2CC(=S)N2CCOCC2)cc1 — higher, 16.7%
- Cc1cccc(-n2c(SCC(=O)NC3CCCC3)nnc2-c2ccoc2C)c1 — higher, 4.43%
- O=C(CSc1nnc(-c2ccccc2)n1C1CCCCC1)N1CCCC1 — higher, -4%
- Cc1ccc(C2CC(c3ccccc3)n3ncnc3N2)cc1 (centres undefined) — higher, 15.1%
- CCn1c(C)cc(/C=C2/NC(=O)N(Cc3ccccc3F)C2=O)c1C — higher, -2.29%
